# ± gives the standard deviation of the averaged measurements. The full data set covers some 5,400 targets. This sample favours those with the largest changes.
# Compound: Nc1nc2c(ncn2[C@@H]2O[C@H](COP(=O)(O)OP(=O)(O)OP(=O)(O)O)[C@@H](O)[C@H]2O)c(=O)[nH]1 [guanosine triphosphate]
# Assay: NP40-soluble protein abundance relative to vehicle (solubility fold change) (ratio); higher = more soluble protein in presence of GTP
# Method in brief: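 Values are fold changes against the detergent-processed vehicle, based on vsn-normalised intensities. Jurkat crude lysate was treated at eight concentrations from 0.1 to 10 mM (10 min at room temperature, then 3 min at 37 °C), solubilised with 0.8% NP40 and benzonase, ultracentrifuged and analysed by TMT-labelled LC-MS/MS over three independent experiments.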
# UniProt Q9Y3E2, sequence (Q9Y3E2 whole entry): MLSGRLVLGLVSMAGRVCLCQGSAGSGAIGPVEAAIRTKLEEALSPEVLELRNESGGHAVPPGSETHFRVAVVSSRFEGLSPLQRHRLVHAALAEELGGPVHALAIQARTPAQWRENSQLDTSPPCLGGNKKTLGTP
# UniProt Q9UGP8, sequence (Q9UGP8 whole entry): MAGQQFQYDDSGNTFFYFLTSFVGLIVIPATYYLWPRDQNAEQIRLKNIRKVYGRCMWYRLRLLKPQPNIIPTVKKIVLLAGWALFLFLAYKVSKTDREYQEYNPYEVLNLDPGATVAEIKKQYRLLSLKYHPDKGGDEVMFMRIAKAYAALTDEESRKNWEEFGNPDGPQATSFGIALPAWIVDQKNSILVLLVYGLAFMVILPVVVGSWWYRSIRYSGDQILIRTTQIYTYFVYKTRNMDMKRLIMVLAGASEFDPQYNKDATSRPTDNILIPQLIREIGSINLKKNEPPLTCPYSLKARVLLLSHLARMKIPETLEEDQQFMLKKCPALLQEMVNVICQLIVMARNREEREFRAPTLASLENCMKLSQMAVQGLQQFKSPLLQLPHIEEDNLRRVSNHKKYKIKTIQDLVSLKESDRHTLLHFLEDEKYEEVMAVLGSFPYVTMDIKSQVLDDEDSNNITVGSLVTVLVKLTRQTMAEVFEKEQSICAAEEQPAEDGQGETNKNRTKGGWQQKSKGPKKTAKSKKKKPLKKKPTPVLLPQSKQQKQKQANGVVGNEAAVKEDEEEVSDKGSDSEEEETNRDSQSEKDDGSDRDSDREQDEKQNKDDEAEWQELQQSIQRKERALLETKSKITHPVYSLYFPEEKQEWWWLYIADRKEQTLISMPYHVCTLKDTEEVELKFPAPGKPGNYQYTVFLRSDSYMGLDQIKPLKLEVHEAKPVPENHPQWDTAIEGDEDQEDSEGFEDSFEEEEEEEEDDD
# UniProt Q9Y6A4, sequence (Q9Y6A4 whole entry): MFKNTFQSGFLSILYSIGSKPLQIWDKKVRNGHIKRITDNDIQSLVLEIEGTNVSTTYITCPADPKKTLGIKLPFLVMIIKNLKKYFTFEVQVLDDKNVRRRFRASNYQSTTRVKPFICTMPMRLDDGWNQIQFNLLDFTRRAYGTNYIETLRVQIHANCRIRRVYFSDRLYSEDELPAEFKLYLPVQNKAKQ
# UniProt Q9UNE7, sequence (Q9UNE7 whole entry): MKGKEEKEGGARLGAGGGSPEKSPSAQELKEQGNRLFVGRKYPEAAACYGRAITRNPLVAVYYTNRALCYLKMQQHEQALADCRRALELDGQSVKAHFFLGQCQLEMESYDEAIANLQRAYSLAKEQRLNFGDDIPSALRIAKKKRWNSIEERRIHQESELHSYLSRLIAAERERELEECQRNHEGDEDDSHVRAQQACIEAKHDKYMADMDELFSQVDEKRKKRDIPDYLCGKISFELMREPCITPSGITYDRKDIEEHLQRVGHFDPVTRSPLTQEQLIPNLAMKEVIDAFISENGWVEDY
Target,NP40-soluble protein abundance (concentration: 0.1mM),NP40-soluble protein abundance (concentration: 0.5mM),NP40-soluble protein abundance (concentration: 1mM),NP40-soluble protein abundance (concentration: 2mM),NP40-soluble protein abundance (concentration: 4mM),NP40-soluble protein abundance (concentration: 6mM),NP40-soluble protein abundance (concentration: 8mM),NP40-soluble protein abundance (concentration: 10mM)
UniProt Q9H330|Q9H330-2,0.908 ± 0.04,0.876 ± 0.06,0.796 ± 0.083,0.809 ± 0.017,0.799 ± 0.035,0.834 ± 0.028,0.81 ± 0.074,0.833 ± 0.037
SEC63 (UniProt Q9UGP8),0.964 ± 0.023,0.977 ± 0.022,0.935 ± 0.045,0.926 ± 0.036,0.913 ± 0.073,0.927 ± 0.026,0.93 ± 0.022,0.897 ± 0.03
UniProt Q96RW7|Q96RW7-2,1.17 ± 0.29,1.11 ± 0.23,0.938 ± 0.16,1.06 ± 0.37,0.985 ± 0.2,0.889 ± 0.19,0.892 ± 0.13,0.924 ± 0.16
BOLA1 (UniProt Q9Y3E2),0.909 ± 0.069,0.941 ± 0.075,0.943 ± 0.06,0.943 ± 0.028,0.908 ± 0.073,0.933 ± 0.059,0.903 ± 0.038,1.04 ± 0.055
UniProt Q9Y6A4,1.09 ± 0.027,1.04 ± 0.076,0.962 ± 0.024,0.968 ± 0.1,1.01 ± 0.05,0.964 ± 0.087,1.01 ± 0.05,0.957 ± 0.11
UniProt Q9Y3U8|J3QSB5,0.976 ± 0.084,0.987 ± 0.01,1.04 ± 0.075,0.994 ± 0.14,0.921 ± 0.12,0.855 ± 0.09,0.514 ± 0.13,0.919 ± 0.16
STUB1 (UniProt Q9UNE7),0.948 ± 0.056,0.8985 ± 0.0031,1.02 ± 0.1,1.03 ± 0.027,1.01 ± 0.078,1.01 ± 0.012,1.01 ± 0.049,1.03 ± 0.081

# From the supplement of paper PMC6411743
